Among the data in PubChem BioAssay (NCI) are growth values, retold here.

Where “and” joins values, the source holds several entries; their conditions need not be identical. Identical values can stand only once. The panel holds about 83,000 compounds, 20% with a hit somewhere; the sample as a whole holds those more often.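 Activity criterion: percent growth below 10, measured after cells in 96-well plates were exposed to a single compound concentration for 48 hours.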 Values without a mark were called inactive. Calls of active or inactive are those of the source.

In the assay the test system is U251 CNS. The experiment in a line: NCI-60 one-dose screen, 48 h (100 = growth as untreated, 0 = no growth, -100 = all killed). The conditions noted are these: 10 µM unless noted.
Consider `Oc1ccc2ccccc2c1N=Nc1ccccn1`, for which the growth is 30.5%.
With `OC(c1cc(-c2ccc(C(F)(F)F)cc2)nc(C(F)(F)F)c1)C1CCCCN1` (stereo not drawn) the figure was -89% (active) and -95.4% (active) and -62% (active); with `C/C(=N/NC(N)=S)c1ccc(C)cc1`, 84.9%.
As for `N#Cc1c2ccccc2nc2ccccc12`, the growth is 94.9%.
Take `CC(/C=N/NC(N)=S)Cc1ccc(C(C)C)cc1` (stereo not drawn): the growth was 88.7%.
Take `Nc1cc(-c2ccccc2)ccc1O`: the growth is 101%.
For `Oc1c(C(Nc2ccccc2)c2ccccc2)ccc2cccnc12` (stereo not drawn), the growth is 25.7%.
`O=C(Cc1nc2cc(Cl)c(Cl)cc2nc1CC(=O)c1cccnc1)c1cccnc1`: the growth was 89.3%.
Take `COc1cccc2c1C(=O)c1c(O)c3c(c(O)c1C2=O)C[C@@](O)(C(=O)CO)C[C@@H]3OC1CC(OC(C)=O)C(OC(C)=O)C(C)O1` (stereo partly drawn): the growth is -42.9% (active).
Take `O=[N+]([O-])c1ccc([I+]c2ccccc2)cc1`: the growth is -97.1% (active).
With `O=C1C=CC(=O)N1c1ccccc1` the figure was 94.1%; with `O=[N+]([O-])CC(O)c1ccccc1` (stereo not drawn), 98.7%.
Take `CN=C(N)N/N=C(\C)c1ccc2c(c1)Cc1ccccc1-2`: the growth is -82.2% (active).
With `CCN(CC)CCNc1ccc([N+](=O)[O-])c2sc3ccccc3c(=O)c12` the figure was 22.8%; with `O/N=C1\c2ccccc2-c2ccc(F)cc21`, 106%; with `COc1cc(NC(=O)C2=C(C)NC(C)=C(C(=O)Nc3cc(OC)c(Cl)cc3OC)C2c2cccc([N+](=O)[O-])c2)c(OC)cc1Cl`, 31.6%.
With `O=[N+]([O-])c1ccc(Oc2ccccc2Cl)c([N+](=O)[O-])c1` the figure was 88.4%; with `O=C(O)c1ccc2c(c1)C(=O)c1ccccc1C2=O`, 98.9%; with `COc1cc2c(c(OC)c1OC)-c1ccc(NCc3ccccc3)c(=O)cc1[C@@H](NC(C)=O)CC2`, 19%.
In the case of `CN=C(N)N/N=C(\c1ccccc1)c1ccc(Br)cc1`, the growth is -9.13% (active).
Regarding `O=C(NOC(=O)c1ccccc1)c1ccccc1`, the growth was 105%.
For the molecule `C(=N\Nc1ccc2ccccc2n1)/c1ccccn1`, the growth is 10.1%.
The same measure for `O=C(CCl)N1c2ccccc2Sc2c1ccc1ccccc21`: 63.8%.
